# Assay outcomes (PubChem BioAssay)
# A selection: hits, their analogues and other compounds. The true share with any hit is near 18%.
# VDR inh = vitamin D3 receptor (human) inhibition; 0.93% of 400,000 active; AID 504847; VDR-SRC2-3 peptide fluorescence polarization, 2 h; Potency, µM, for the others: max response, negative = inhibition, usual class: inhibitors
# Target sequence (P11473 whole entry, looked up): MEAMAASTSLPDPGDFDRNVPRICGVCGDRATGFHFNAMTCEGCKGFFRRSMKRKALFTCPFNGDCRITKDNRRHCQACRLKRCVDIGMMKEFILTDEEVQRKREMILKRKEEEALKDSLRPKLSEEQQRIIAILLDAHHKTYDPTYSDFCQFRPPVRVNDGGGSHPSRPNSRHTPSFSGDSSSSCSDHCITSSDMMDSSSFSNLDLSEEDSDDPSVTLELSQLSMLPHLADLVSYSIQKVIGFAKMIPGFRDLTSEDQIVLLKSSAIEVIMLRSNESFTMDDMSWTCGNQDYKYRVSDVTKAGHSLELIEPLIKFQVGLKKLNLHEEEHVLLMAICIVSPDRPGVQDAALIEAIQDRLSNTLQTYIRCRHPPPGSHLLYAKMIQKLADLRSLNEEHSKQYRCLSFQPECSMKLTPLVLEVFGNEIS
#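 Signal is fluorescence polarization, reporting how far test compounds block the interaction of VDR with the SRC2-3 coregulator peptide after a 2 h room-temperature incubation.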
# TDP1 cell noCPT = qHTS for Inhibitors of human tyrosyl-DNA phosphodiesterase 1 (TDP1): qHTS in cells in absence of CPT; 15% of 420,000 active; DT40 Tdp1-/- hTDP1 cells, no CPT, ATP luminescence, 48 h; Potency, µM (titrated, usually from 46.2 µM), without a hit: top-dose activity change, negative = growth inhibition, hits mostly inhibitors; further: nearly all actives have a fitted effect of over 55% in size
#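 Compound effects on proliferation are scored in DT40 Tdp1-/-;hTDP1 cells in the absence of CPT. ATP levels (CellTiter-Glo luminescence) are recorded after a ≥48 hr, 37 °C incubation.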
# DT40 TDP1 CPT = DT40-hTDP1 cell growth loss with CPT; AID 686979; 12% of 420,000 active; chicken DT40 Tdp1-/-;hTDP1 cells + 20 nM CPT, ATP luminescence, 48 h; Potency, µM (titrated, usually from 46.2 µM), for inactives: at the top dose activity change, negative = growth inhibition, most hits filed as inhibitors; further: nearly all actives have a fitted effect of over 55% in size
#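 Cell growth measured by CellTiter-Glo luminescence after a minimum 48 h, 37 C compound exposure with 20 nM CPT in Tdp1-knockout DT40 cells stably expressing hTDP1, seeded 400/well; qHTS titration format.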
# PLK1 PBD block = PLK1 (human) polo-box domain binding inhibition | P53350 | Plk1 PBD binding of FITC phosphopeptide, fluorescence polarization | Potency, µM, for the others: max response, negative = inhibition, usual class: inhibitors | 2.8% of 360,000 active; further: series mostly up to about 57 µM; nearly all actives have a fitted effect of over 65% in size
# KAT2A inh = inhibitors of human GCN5L2 histone acetyltransferase. Q92830. GCN5L2 HAT assay, ThioGlo1 CoA-SH fluorescence. Potency, µM (top dose mostly 58.9 µM), for inactives: top-dose activity change, negative = inhibition, hits mostly inhibitors. 0.21% of 390,000 active. AID 504327
#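 qHTS, 1536-well. 20nM enzyme, pH 7.5 HEPES/EDTA/Tween-20 buffer; 15 min compound preinc., RT. Start: 75uM H3(1-25), 70uM AcCoA, 50uM ThioGlo1. Read Ex340/Em540 at t=0 (autofluorescence flag) and t=20 min.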
# TDP1 inh = TDP1 (human) enzyme inhibition; Q9NUW8; recombinant TDP1, AlphaScreen DNA substrate cleavage; Potency, µM (highest dose often 130 µM), without a hit: at the top dose activity change, negative = inhibition, most hits filed as inhibitors; 0.28% of 350,000 active; AID 485290; further: nearly all actives have a fitted effect of over 40% in size
#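 Signal: AlphaScreen proximity between streptavidin donor and anti-FITC acceptor beads on intact substrate. Reaction: Tdp1 1 nM, substrate 15 nM final, 5 min RT after 15 min compound preincubation.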
# The depositor's hits bear a star; u = inconclusive; x = no result shown; [ ] = another dose, or the depositor's remark. The call rests on the fitted dose curve; in most records, active means well fitted curve in the direction sought with a large enough effect; inconclusive means small, poorly fitted or top-dose-only effect, or another doubt; inactive means no such curve, though single readings can be large; an effect the other way counts as inactive or inconclusive. On the % scale 0 is the no-effect control and ±100 the full control effect; potency means the concentration at half of the fitted maximal effect.
SMILES,VDR inh,TDP1 cell noCPT,DT40 TDP1 CPT,PLK1 PBD block,KAT2A inh,TDP1 inh
CCCCn1c(SCC(=O)OCC)nc2c1c(=O)[nH]c(=O)n2C,-3.2%,-2.5%,-15.4%,26.7µM*,-0.5%,2.6%
CC1CCN(Cc2nc3c(c(=O)n(C)c(=O)n3C)n2CCCc2ccccc2)CC1,9.0%,16.4µM*,u,-11.8%,0.8%,0.0%
Clc1ccc(-c2csc3ncnc(Cl)c23)cc1,3.1%,16.4µM*,u,-7.8%,-5.5%,5.5%
Cc1ccc(S(=O)(=O)CCc2nnc(NC(=O)CCl)s2)cc1C,2.8%,13µM*,14.6µM*,-29.8%,-5.8%,-2.4%
CS(=O)(=O)NCCSc1cc(C(F)(F)F)nc2ccccc12,3.6%,u,8.3%,-2.1%,-8.9%,5.5%
COc1ccc2c(c1OC)C(Cc1ccccc1)N1CCc3cc4c(cc3C1C2)OCO4 (stereo unspecified),u,11.9µM*,5.96µM*,x,u,25.0%
COCc1c(C(=O)OC)nnn1-c1ccc(C(F)(F)F)cc1[N+](=O)[O-],-0.6%,-9.8%,18.4µM*,26.7µM*,-1.9%,6.3%
CCC(=NCCc1c(C)[nH]c2ccccc12)C1=C(O)CC(c2ccccc2)CC1=O (stereo unspecified),-14.8%,2.91µM*,4.11µM*,-9.1%,-8.2%,2.3%
CCCc1cc(=O)[nH]c2nnc(SCC(=O)Nc3cc(C)on3)n12,16.1%,u,-12.2%,-4.2%,-4.5%,-3.8%
COc1ccc(C(=O)NC(=S)Nc2ccc(Cc3ccncc3)cc2)cc1,6.5%,18.4µM*,u,u,-2.7%,7.7%
NC(=O)CC(NC(=O)c1ccc(Br)cc1)c1ccc(NCc2ccc(F)c(F)c2)c([N+](=O)[O-])c1 (stereo unspecified),10.7%,-28.0%,-22.6%,-3.6%,-2.3%,10.0%
COc1cc2c(cc1NC(=O)COC(=O)CNS(=O)(=O)c1ccc(C)cc1)oc1ccccc12,-22.5%,-26.3%,-11.3%,5.0%,-6.4%,4.4%
COCCNC(=O)Cn1nc(-c2ccc(C)cc2)ccc1=O,-27.5%,-6.4%,3.1%,-9.0%,-5.8%,1.0%
c1ccc2c(c1)CCC[C@@H]2C1=NCCN1,1.0%,x,x,x,5.6%,4.6%[21 µM]
O=C(c1cc(-c2ccc(Cl)cc2)n(-c2ccc(Cl)cc2)n1)N1CCOCC1,-15.5%,u,16.4µM*,10.3%,u,-2.0%
COc1ccc(-c2csc(Nc3cccc(C)n3)n2)cc1,-1.4%,u,u,u,-16.4%,5.2%
CCCCC1C(=O)CC[C@H]2[C@@H]1CC(=O)[C@@H]2C/C=C\CCCC(=O)O (stereo partly specified),u,20.6µM*,u,-18.6%,-0.1%,-5.5%
CCCC(=O)OC[C@@H](OC(=O)CCC)[C@@H](OC(=O)CCC)[C@H](Cn1c2nc(=O)[nH]c(=O)c-2nc2cc(C)c(C)cc21)OC(=O)CCC,u,5.96µM*,6.68µM*,x,-28.2%,x
Cc1ccc(CN2CCN(Cc3nc(C(C)C)cs3)CC2CCO)cc1 (stereo unspecified),-1.8%,11.6µM*,u,2.9%,-2.6%,2.7%
COc1ccc(/C=N/N(C)C2=NCCN2)c(OC)c1OC,-2.3%,-1.5%,0.3%,-5.9%,-12.7%,x
Cc1ccc(S(=O)(=O)c2nc(-c3ccccc3Br)oc2N(C)C)cc1,-8.5%,u,20.6µM*,-17.4%,x,x
COc1cc(OC)cc(C(=O)N[C@H](C(=O)NC2=NCCS2)C(C)C)c1,18.8%,0.5%,-28.9%,-2.6%,-2.3%,-0.2%
O=C1CN(C(=O)COc2ccc(Br)cc2)c2ccccc2N1,-8.7%,-11.2%,-2.3%,-14.2%,0.7%,6.0%
Cc1cc2nc3c(=O)[nH]c(=O)[nH]c3nc2c([N+](=O)[O-])c1N,-23.8%,-13.4%,-23.2%,13.4µM*,u,39.8µM*
CCCCN(C)S(=O)(=O)c1ccc(C(=O)Nc2sc3c(c2C(=O)OCC)CCN(C(C)C)C3)cc1,9.5%,5.8µM*,8.2µM*,x,62.1%,7.8%
SMILES,VDR inh,TDP1 cell noCPT,DT40 TDP1 CPT,PLK1 PBD block,KAT2A inh,TDP1 inh
CC[C@H](C)[C@H](N)C(=O)N[C@H]1CCC(=O)NCC(C(=O)N[C@@H](Cc2ccc(O)cc2)C(=O)N[C@@H](CCCNC(=N)N)C(=O)N[C@@H](CC(C)C)C(=O)N[C@@H](CCCNC(=N)N)C(=O)N[C@@H](Cc2ccc(O)cc2)C(N)=O)NC(=O)[C@@H]2CCCN2C(=O)[C@@H](NC(=O)[C@@H](N)[C@@H](C)CC)CCC(=O)NCC(C(=O)N[C@@H](Cc2ccc(O)cc2)C(=O)N[C@@H](CCCNC(=N)N)C(=O)N[C@@H](CC(C)C)C(=O)N[C@@H](CCCNC(=N)N)C(=O)N[C@@H](Cc2ccc(O)cc2)C(N)=O)NC(=O)[C@@H]2CCCN2C1=O (stereo partly specified),9.6%,x,x,x,43.1%,12.1%
Cc1cc(C(=O)OCn2nnc3ccccc3c2=O)c(C)n1-c1ccccc1,3.8%,18.4µM*,u,2.9%,-25.4%,8.2%
COc1cc(OC)cc(C2=Cc3ccccc3C(CC(=O)c3ccco3)N2c2ccc(-c3cncnc3)cc2)c1 (stereo unspecified),x,u,8.2µM*,-6.8%,x,x
CCCCN(CC)c1nc(-c2ccncc2)nc2ccccc12,-0.8%,u,16.4µM*,1.8%,-2.2%,-4.7%
O=[N+]([O-])c1cc([N+](=O)[O-])c2nonc2c1Nc1ccccc1O,-10.1%,u,u,-3.1%,0.2%,x
COCCNC(=O)NC1(C(F)(F)F)Oc2ccc(Cl)cc2O1 (stereo unspecified),9.4%,13µM*,18.4µM*,-18.3%,2.3%,-13.5%
COc1ccccc1CCn1c(=O)c(-c2ccc(F)cc2)nc2cncnc21,11.9%,0.4%,8.0%,x,-14.0%,x
CCOC(=O)c1cc(-c2ccc(F)cc2)n(CC(=O)NCc2cccnc2)c1C,7.2%,-1.6%,-0.8%,-5.4%,-3.1%,1.2%
CCCNC(=O)c1ccccc1NC(=O)c1ccccc1N(C)S(C)(=O)=O,11.4%,-15.1%,-14.1%,-3.8%,-2.8%,-8.7%
CCn1c(CNc2ccccc2Cl)nnc1SCCN1CCCCC1,-2.5%,16.4µM*,18.4µM*,-7.4%,0.4%,6.2%
COc1cc(F)ccc1-c1cc(C(=O)Nc2cc(OC)c(OC)c(OC)c2)[nH]n1,x,u,u,2.3%,x,x
O=C(c1ccccc1)c1c2c(cc3sc4ccccc4[n+]13)-c1cccc3cccc-2c13,-19.0%,2.31µM*,4.61µM*,u,-9.3%,5.3%
O=c1c2c([nH]c3ccccc13)C(=C1CCCC1)CC2,6.1%,20.6µM*,23.1µM*,-13.0%,-13.5%,u
Cc1cccc(Nc2ncnc3c2cnn3C)c1C,-0.6%,u,-24.5%,x,1.5%,10.4%
COc1ccccc1C(=O)Nc1ccc(NC(=O)c2ccco2)cn1,-8.0%,20.6µM*,u,-2.1%,-4.5%,x
Cc1nn(-c2ccccc2)c(Cl)c1/C=C1\SC(=S)N(CCCCCC(=O)O)C1=O,u,-6.8%,-1.4%,23.8µM*,-17.1%,9.8%
